In PMC4336329 (PLoS ONE, 2015):
The whole screen tested about 310,000 compounds, of which about 14,000 (4.5%) showed an effect of 50% or more. The effect is printed as a negative number. Shown is part of a subset that was picked to be rich in strong results.

Molecular target: human ether-à-go-go-related gene (hERG) potassium channel (human, UniProt Q12809)
Test: primary screen, population patch clamp on CHO cells stably expressing hERG; higher = less effect of the substance
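Note: peak tail current of the secondary pulse compared with the same well before compound.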

Sequence of human ether-à-go-go-related gene (hERG) potassium channel (Q12809 whole entry, looked up): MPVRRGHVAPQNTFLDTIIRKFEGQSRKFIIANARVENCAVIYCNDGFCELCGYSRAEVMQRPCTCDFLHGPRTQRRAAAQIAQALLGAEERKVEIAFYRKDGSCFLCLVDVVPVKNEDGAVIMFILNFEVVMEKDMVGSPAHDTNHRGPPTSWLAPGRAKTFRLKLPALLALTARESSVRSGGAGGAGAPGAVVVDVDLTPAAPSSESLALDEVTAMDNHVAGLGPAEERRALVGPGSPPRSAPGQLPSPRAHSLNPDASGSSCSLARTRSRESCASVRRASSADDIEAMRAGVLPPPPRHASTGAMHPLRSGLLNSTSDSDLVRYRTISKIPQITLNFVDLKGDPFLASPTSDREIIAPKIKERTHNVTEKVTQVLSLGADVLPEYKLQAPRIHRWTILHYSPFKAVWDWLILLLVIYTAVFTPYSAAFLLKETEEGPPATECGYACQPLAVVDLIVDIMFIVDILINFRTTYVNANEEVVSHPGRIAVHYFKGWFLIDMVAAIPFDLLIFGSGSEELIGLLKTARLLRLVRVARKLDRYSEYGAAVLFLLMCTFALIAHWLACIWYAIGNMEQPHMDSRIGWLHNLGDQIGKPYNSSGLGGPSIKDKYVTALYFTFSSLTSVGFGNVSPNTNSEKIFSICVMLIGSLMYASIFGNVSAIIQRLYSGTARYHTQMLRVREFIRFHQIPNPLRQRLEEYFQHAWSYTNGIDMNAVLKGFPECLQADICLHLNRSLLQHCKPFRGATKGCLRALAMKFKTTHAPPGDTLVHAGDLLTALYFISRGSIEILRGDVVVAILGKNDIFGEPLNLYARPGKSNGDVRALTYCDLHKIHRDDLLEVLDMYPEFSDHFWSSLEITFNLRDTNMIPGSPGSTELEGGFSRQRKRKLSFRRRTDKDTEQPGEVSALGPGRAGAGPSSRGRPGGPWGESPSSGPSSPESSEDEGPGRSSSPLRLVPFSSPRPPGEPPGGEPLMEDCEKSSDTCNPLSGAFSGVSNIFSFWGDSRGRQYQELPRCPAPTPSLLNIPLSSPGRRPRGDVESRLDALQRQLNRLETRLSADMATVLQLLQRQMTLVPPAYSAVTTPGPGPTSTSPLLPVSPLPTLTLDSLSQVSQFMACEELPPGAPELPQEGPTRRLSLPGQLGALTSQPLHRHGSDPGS

Row | Compound | hERG current change (%, negative = inhibition) at 10uM [%]
1 | O=c1cc(N2CCc3ccccc3C2)[nH]c(=O)n1-c1ccc(Cl)cc1 | 3.07
2 | Cc1ccc(-n2cc3c(=O)n(C)c(=O)n(C)c3c2)cc1C | -6.21
3 | NC(=O)Cn1cc(C(=O)c2ccccc2F)c2ccccc21 | 25.1
4 | c1ccc2c(c1)c1ccccc1n1c(-c3ccc4c(c3)OCO4)nnc21 | 3.9
5 | O=C(CSc1oc(-c2cccs2)nc1S(=O)(=O)c1ccccc1)NC1CCCCC1 | 17.7
6 | O=S(=O)(c1cc(Cl)ccc1Cl)N1CCN(Cc2ccco2)CC1 | -54.1
7 | O=S(=O)(NCC(c1cccnc1)N1CCN(c2ccccc2)CC1)c1cc(F)ccc1F (stereo not shown) | -62.8
8 | COC(=O)c1ccc(C(=S)N2CCCCC2)cc1 | 8.89
9 | O=C(Nc1cccc(S(=O)(=O)N2CCCCC2)c1)C1CCC1 | 3.43
10 | Cn1nc(C(=O)Nc2nc3ccccc3[nH]2)c2ccccc2c1=O | -47.1
11 | O=C(CN1CCOCC1)Nc1ccccc1-c1ccccc1 | 4.15
12 | CCC1Oc2ccccc2N(CC(=O)NCCCN2CCN(c3ccc(OC)cc3)CC2)C1=O (stereo not shown) | -50.4
13 | C=CCc1c(C)nc2c(-c3ccccc3)cnn2c1N1CCOCC1 | 12.3
14 | CS(=O)(=O)N1CCN(c2nc(-c3ccc(F)cc3)cs2)CC1 | -77.2
15 | CCCCC(C(=O)O)C(C)CC(=O)NNC(=O)c1ccco1 (stereo not shown) | 13.2
16 | CCC(C(=O)c1ccc(O)cc1)c1ccccc1 (stereo not shown) | -5.56
17 | O=C(CSc1nnc(-c2ccco2)n1-c1ccccc1)NCc1ccco1 | -67.8
18 | C#CCOc1ccccc1CNC1CCN(Cc2ccccc2)CC1.O=C(O)C(=O)O | -29.3
19 | Cc1ccc(CS(=O)Cc2ccc(C(=O)N3CCN(c4ccccn4)CC3)o2)cc1 (stereo not shown) | -10.1
20 | O=C(c1cccnc1)N1CCN(c2ccccc2Cl)CC1 | -18.5
21 | O=C(NCCCN1CCN(c2ccc(F)cc2)CC1)c1cccc(N2CCCC2=O)c1 | -48.5
22 | Cc1ccccc1C1=NC(C(F)(F)F)(C(F)(F)F)c2c(n(-c3ccc(F)cc3)c(=O)[nH]c2=O)N1 | 12.5

Row | Compound | hERG current change (%, negative = inhibition) at 10uM [%]
23 | O=C(NCc1ccc(OC(F)(F)F)cc1)c1cc(-c2ccccc2)nn1CC1CC(c2cccnc2)=NO1 (stereo not shown) | -57.4
24 | O=C(O)[C@@H](O)c1ccccc1 | 6.63
25 | COc1ccc(NC(=O)CN(C)CC(=O)Nc2cccc(C(C)=O)c2)cc1 | 18.5
26 | Cc1ccc(OCCCC(=O)Nc2ccc(S(=O)(=O)N3CCOCC3)cc2)cc1 | -25.7
27 | COC(=O)/C(=C/c1ccccc1)NC(=O)c1ccco1 | 4.23
28 | COc1ccc(Nc2cc(C)nc(N3CCOCC3)n2)cc1 | -12.2
29 | O=C(Nc1cccc(C(F)(F)F)c1)c1cc(S(=O)(=O)N2CCCCC2)ccc1N1CCOCC1 | -8.02
30 | COc1ccc(S(=O)(=O)Nc2ccccc2C(=O)Nc2nc(-c3ccc(F)cc3)cs2)cc1OC | -51.7
31 | CC(Sc1nnc(-c2cccs2)n1-c1ccccc1)C(=O)NCc1ccco1 (stereo not shown) | -79.4
32 | CC(=O)Nc1ccc(S(=O)(=O)N(C)Cc2ccccc2)cc1 | -12.7
33 | O=C(NCC1CCCO1)C1CCN(C2CCN(C(=O)CC3CCCC3)CC2)CC1 (stereo not shown) | -10
34 | CCCCn1nnc(NC(=S)NC(=O)c2cccs2)n1 | 9.16
35 | Cc1ccc(CCNC(=O)c2ccc3nc4ccc(Cl)cc4c(=O)n3c2)cc1 | 20.4
36 | CCCCN(C(=O)CSc1nnnn1C)C1CCS(=O)(=O)C1 (stereo not shown) | -28.1
37 | COc1ccc(NC(=O)C(C)SCc2ccccc2)cc1OC (stereo not shown) | -1.56
38 | COc1ccccc1CN1CCN(Cc2nc(-c3cccs3)no2)CC1 | -42.8
39 | Cc1ccc(N2C(=O)NC(=O)/C(=C\c3cn(CC(=O)O)c4ccccc34)C2=O)cc1 | 16.8
40 | Cc1nn2c(NCCCN(C)C)c3c(nc2c1-c1ccccc1)CCCC3 | -32.2
41 | COc1ccc(N2CCN(C(=O)C3CCCN(S(=O)(=O)c4c(C)noc4C)C3)CC2)cc1 (stereo not shown) | -59.9
42 | CC(=O)N1N=C(c2ccc(C)cc2)OC1c1cccnc1 (stereo not shown) | 8.57
43 | Cc1cc(C)cc(NC(=O)COc2coc(CN3CCc4ccccc43)cc2=O)c1 | 2.85
44 | COc1cc2cc(C(C)(C)O)oc(=O)c2cc1OC | 13

Row | Compound | hERG current change (%, negative = inhibition) at 10uM [%]
45 | O=C(COc1ccccc1)Nc1c(C(=O)N2CCC(N3CCCCC3)CC2)oc2ccccc12 | -69
46 | CCOC(=O)[C@@H]1[C@H]2COc3ccc(Br)cc3[C@H]2N2C(=O)N(c3ccc(C)cc3)C(=O)[C@]12C | -4.14
47 | COc1ccc(C(=O)N2CCC(CCC(=O)Nc3cccc(C)c3)CC2)cc1 | -68.3
48 | COc1ccccc1CN1CCN(S(=O)(=O)c2ccc(C)cc2)CC1 | -19
49 | CN(C)S(=O)(=O)c1ccc(N2CCCC2)c(C(=O)Nc2ccccc2)c1 | -23.5
50 | CCc1c(C)nc2ncnn2c1N1CCC(C(=O)N2CCN(c3ccc(F)cc3)CC2)CC1 | -67.9
51 | Nc1ccc(C(=O)OCc2ccncc2)cc1[N+](=O)[O-] | -28.7
52 | O=C(CSc1nnc(-c2ccccc2)c2ccccc12)NCCN1C(=O)CSC1=O | -27.6
53 | O=C(Nc1nccs1)c1ccc(COc2ccccc2)o1 | 15.6
54 | CCOC(=O)c1ccccc1N/C=C/C(=O)c1cccs1 | -14.9
55 | Cc1cc(NC(=O)c2ccc(F)cc2)ccc1NC(=O)c1ccco1 | 2.98
56 | CCOCCCN(C(=O)Cn1nnc(-c2ccc(OC)c(OC)c2)n1)C(C(=O)NCC1CCCO1)c1ccc(F)cc1 (stereo not shown) | -12.8
57 | NC(=O)c1cn(C2CCCCC2)c2ccccc2c1=O | -65.2
58 | CNC(=O)COC(=O)c1cc(NC(=O)c2ccco2)c(OC)c(OC)c1 | 2.4
59 | COc1ccc(NC(=O)COC(=O)CN2C(=O)NC(C)(C)C2=O)cc1 | 2.55
60 | CCOC(=O)c1nnn2c1nc(N1CCN(c3ccccc3)CC1)c1ccccc12 | -62.4
61 | OCCN=C1CCCc2c1[nH]c1ccc(Cl)cc21 | -18
62 | O=C(N/N=C/c1coc2ccccc2c1=O)c1ccccc1 | 10.6
63 | CC(=O)N1CCN(CCN2C(C)=CC(=C(C#N)C#N)C=C2C)CC1 | -3.8
64 | COc1ccc(CCNC(=O)CN2C(=O)COc3ccc(S(=O)(=O)N4CCOCC4)cc32)c(OC)c1 | -28.1
65 | Cc1cccc(Nc2nc(-c3ccccn3)cs2)n1 | 12.9
66 | CCOC(=O)N1CCN(S(=O)(=O)c2ccc(C)cc2)C1c1ccc(OC)cc1 (stereo not shown) | -11.9

Row | Compound | hERG current change (%, negative = inhibition) at 10uM [%]
67 | O=C(O)c1ccc(NS(=O)(=O)c2cc(C(=O)O)ccc2Br)cc1 | 17
68 | CN(C)c1ccc(NC(=O)CN2CCN(c3ccc(F)cc3)CC2)cc1 | -4.56
69 | CCOC(=O)C1(CC2CCCCO2)CCN(C(=O)Nc2ccccc2)CC1 (stereo not shown) | 12
70 | Cc1ccccc1CC1(CO)CCCN(Cc2ccccc2Cl)C1 (stereo not shown) | -25.6
71 | Cc1cc(OCC(=O)Nc2ccc(OCc3ccccc3)cc2)nc(C(C)C)n1 | 3.36
72 | O=C(NNC(=O)c1cc(-c2ccc(Cl)cc2Cl)nc2ccccc12)Nc1ccccc1 | 1.72
73 | COc1cc(/C=C2\SC(=O)NC2=O)ccc1Oc1cnccn1 | 2.14
74 | O=C(/C=C/c1ccc2ccccc2n1)N1CCN(S(=O)(=O)c2ccc(F)cc2)CC1 | -52.4
75 | O=C(NCCC1=CCCCC1)c1ccc(-n2cncn2)c([N+](=O)[O-])c1 | -22.5
76 | Clc1ccccc1-c1nnc2sc(-c3ccco3)nn12 | -21.8
77 | O=C(Cn1nnc(-c2ccccc2)n1)Nc1cccc(S(=O)(=O)N2CCCC2)c1 | -2.26
78 | O=C(Nc1cccc(S(=O)(=O)N2CCCCC2)c1)C1CCN(C(=O)c2ccc(Cl)cc2)CC1 | -31.7
79 | CCCCN(CCO)CCCC | 14
80 | O=C(Cc1ccccc1F)NC1CCCN(Cc2ccc(Cl)cc2)C1 (stereo not shown) | -33.7
81 | CCNC(=S)NC1CC2CCCC(C1)N2CCc1ccccc1 (stereo not shown) | -48.7
82 | O=C(CCCOC(=O)c1ccc(O)cc1O)c1ccc(F)cc1 | -11.6
83 | COc1ccc(OC)c(NC(=O)CSc2nnc(CNC(=O)COc3ccc(Cl)cc3)o2)c1 | -60.1
84 | CCN1CCN(c2c(C=O)c(Cl)nc3ccc(OC)cc23)CC1 | -54.5
85 | Cc1ccsc1C(=O)c1sccc1C | -3.08
